Results filed as inconclusive are left out. The source made the active and inactive calls. Calls come from the whole dose curve; as a rule, active = well fitted activation curve with a large enough effect; inconclusive = small, poorly fitted or top-dose-only effect; inactive = no such curve, though single readings can be large or run the other way.
Biological target: Cellular tumor antigen p53 (Homo sapiens) (UniProt P04637)
Assay: Primary qHTS for small molecule compounds that upregulate eGFP-tagged delta133p53alpha (in N-terminal) cells. (AID 2060322);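 note: cells pre-induced with doxycycline then dosed without doxycycline; series mostly up to about 56 µM; 0% = DMSO vehicle and 100% = reference activator; nearly all actives have a fitted effect of over 75% in size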
Conditions: NCI-H358 eGFP-delta133p53alpha fluorescence, 24 h; activation: hits give high values
Outline: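 NCI-H358 cells pre-induced 24 h with 10 ng/ml doxycycline for eGFP-delta133p53alpha, plated dox-free and exposed 24 h at 37C to titrated compounds. Fixed, Hoechst-stained; gated GFP peak intensity by laser scanning cytometry, normalized to DMSO (0%) and 57.5 uM 5-azacytidine (100%).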

Sequence of Cellular tumor antigen p53 (Homo sapiens) (P04637 whole entry, looked up): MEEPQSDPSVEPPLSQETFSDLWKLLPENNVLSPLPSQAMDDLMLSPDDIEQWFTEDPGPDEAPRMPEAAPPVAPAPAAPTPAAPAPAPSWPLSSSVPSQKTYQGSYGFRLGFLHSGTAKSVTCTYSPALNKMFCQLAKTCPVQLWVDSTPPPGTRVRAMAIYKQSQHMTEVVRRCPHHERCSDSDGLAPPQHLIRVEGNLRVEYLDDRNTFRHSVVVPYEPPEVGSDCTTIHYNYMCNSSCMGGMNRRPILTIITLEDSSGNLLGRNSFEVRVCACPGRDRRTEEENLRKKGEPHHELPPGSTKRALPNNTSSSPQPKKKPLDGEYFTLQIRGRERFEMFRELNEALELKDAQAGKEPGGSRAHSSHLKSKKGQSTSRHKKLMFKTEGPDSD

Row | Compound | activation
1 | CCOC(=O)Nc1ccc2c(c1)N(C(=O)CCN1CCOCC1)c1ccccc1S2 | 4.18% (inactive)
2 | CCOC(=O)[C@H](CCc1ccccc1)N[C@@H](C)C(=O)N1Cc2cc(OC)c(OC)cc2C[C@H]1C(=O)O | -5.86% (inactive)
3 | CCC(=O)NC[C@H](Cc1ccc(OCCc2nc(-c3ccccc3)oc2C)cc1)NC(C)=CC(=O)c1ccc(C(F)(F)F)cc1 | 17.2% (inactive)
4 | CCCC(O)C(CC)CO (configuration not stated) | 6.21% (inactive)
5 | CC(=O)Oc1cccc(C)c1 | -28.8% (inactive)
6 | CCOC(=O)N1CCC(n2c(=O)[nH]c3cc(Cl)ccc32)CC1 | -16.4% (inactive)
7 | C[C@@H]1CCC[C@H](C)N1 | 8.37% (inactive)
8 | O=c1[nH]c2cc(C(F)(F)F)c(N3CCOCC3)cc2n(CP(=O)(O)O)c1=O | 6.21% (inactive)
9 | NC1CCN(c2cccc(Cl)n2)CC1 | -10.7% (inactive)
10 | CC(=O)NCCCCCC(=O)O | 0.837% (inactive)
11 | COC(=O)N/N=C/c1c[n+]([O-])c2ccccc2[n+]1[O-] | -30.1% (inactive)
12 | Nc1cccc(-c2csc(NC(=O)CCCCCCC(=O)NO)n2)c1 | 139% (inactive)
13 | O=c1cc[nH]c(=O)[nH]1 | -12.6% (inactive)
14 | CCCCCCCC/C=C\CCCCCCCCN | -16.7% (inactive)
15 | CCn1c(=O)c2c(nc(C=Cc3ccc(OC)c(OC)c3)n2C)n(CC)c1=O | -8.1% (inactive)
16 | Cc1onc(-c2c(Cl)cccc2Cl)c1C(=O)Cl | -15.3% (inactive)
17 | Nc1ncnc2c1ncn2[C@@H]1O[C@@H](CO)[C@H](O)[C@H]1O | -9.84% (inactive)
